Records with an inconclusive call do not appear. Values without a mark were called inactive. Calls follow the shape of the dose curve; as a rule, active = well fitted curve in the direction sought with a large enough effect in the repeat runs; inconclusive = weak or mixed curves, or another doubt; inactive = no such curve, though single readings can be large or run the other way.
Assay: Comparison of Janus kinase inhibitors to block the type I interferon pathway in human skeletal muscle cells: CTG Counterscreen
Conditions: human skeletal muscle cells viability, CellTiter-Glo ATP luminescence; series mostly up to 45.9 µM; activity change, negative = cytotoxicity: at the top concentration
Text: Assay Submitter (PI): Travis B. Kinder Ph.D.
National Center for Advancing Translational Sciences (NCATS)
The family of Janus kinases (JAK1, JAK2, JAK3, TYK2) mediate signal transduction from cytokine receptors through phosphorylation and activation of intracellular signaling pathways and transcription factors. Small molecule antagonists of JAKs (jakinibs) have been developed with varying selectivity for the use in malignancies and immune regulation. […] We have assayed a library of 48 jakinibs for their ability to inhibit the JAK1/TYK2-dependent type I interferon (IFN) - major histocompatibility complex (MHC) class I pathway in human skeletal muscle cells genome-engineered to fuse a pro-luminescent HiBiT peptide to endogenous MHC class I.
The assay utilized CRISPR/Cas9 genome-engineered immortalized human myoblasts, C25cl48, where a pro-luminescent reporter HiBit was fused to the C-terminus of endogenous MHC class I allele HLA-B*08:01 (HLA-B HiBit myoblasts) (Kinder et al., 2020). HiBit is an 11 amino acid fragment of NanoLuc luminescent reporter (Promega Corporation), and when complexed to the larger LgBit fragment, the reconstituted enzyme produces light in the presence of furimazine substrate. Briefly, HLA-B HiBit myoblasts were plated into 1536-well plates, treated with 4.0 ng/ml human IFN-beta and 48 jakinibs in an 11-point, 1:3 titration with a high final concentration of 46 uM. After 24 hrs of treatment, cells were assayed by CellTiter-Glo Luminescent Cell Viability Assay (Promega) and luminescence measured by a ViewLux 1430 Ultra HTS (Perkin Elmer).
1. Kinder TB, Dranchak PK, Inglese J. High-Throughput Screening to Identify Inhibitors of the Type I Interferon-Major Histocompatibility Complex Class I Pathway in Skeletal Muscle. ACS Chem Biol. 2020 Jul 17;15(7):1974-1986. doi: 10.1021/acschembio.0c00343
PROTOCOL TABLE (as described by Inglese et al., 2007)
SEQUENCE No. (e.g., 1, 2, 3, etc.); PARAMETER (e.g., Cells, Incubation, Reagent, etc.); VALUE; DESCRIPTION
1a; Cells; 5 uL; Seed 250 cells/well with a Multidrop Combi (Thermo Scientific) into two Greiner 1536 well white/solid bottom, high base, TC plates (789173-F) in 5 ul/well of growth medium (GM) without dexamethasone into columns 1+2
1b; Cells; 5 uL; Seed 250 cells/well with a Multidrop Combi (Thermo Scientific) into two Greiner 1536 well white/solid bottom, high base, TC plates (789173-F) in 5 ul/well of GM without dexamethasone + 4 ng/ml IFN-beta into columns 3 - 48. Add metal lids with gas-exchange holes.
2; Incubate; 30 min; Incubate at 37C, 5% CO2, 95% RH
3; Compounds; 23 nl; Transfer DMSO control and library compounds in DMSO with Pin Tool (Wako)
4; Incubate; 24 hrs; Incubate at 37C, 5% CO2, 95% RH
5; Dispense; 2.5 ul; Add CellTiter Glo lytic reagent with a BioRAPTR FRD (Beckman Coulter)
6; Incubate; 10 min; Incubate in the dark at ambient temperature for lysis
7; Detector; 5 sec; Measure luminescence with ViewLux 1430 Ultra HTS (Perkin Elmer). Settings: Exposure = 2 sec, Gain = High, Speed = Slow, Binning = 2X
NOTES (numbers refer to sequence above)
1; HLA-B HiBit myoblasts cultured in GM - 4:1 ratio DMEM Glutamax (Thermo Fisher, 10566) : M199 (Thermo Fisher, 11150), 10% FBS (Hyclone Standard), 1% Pen/Strep, 50 ug/ml fetuin, 10 ng/ml hEGF, 1 ng/ml bhFGF, 10 ug/ml insulin, 0.4 ug/ml dexamethasone (supplements from Promocell, C-39360). […] Recombinant human IFN-beta (Peprotech, 300-02BC) was reconstituted in water, diluted in GM, and aliquots stored at -80C until day of use.
3; Control plate contained DMSO in columns 1 and 4, digitonin (Sigma, D141) cytotoxicity control in DMSO at 20 mM in column 2, and ruxolitinib (Selleckchem, S1378) inhibitor control in DMSO 16-point, 1:2 titration, high concentration = 17 mM in column 3. Digitonin and ruxolitinib stocks were reconstituted at 20 and 50 mM in DMSO and aliquots stored at -20C. […]

| SMILES | activity change, negative = cytotoxicity |
| --- | --- |
| N#CCNC(=O)c1ccc(-c2ccnc(Nc3ccc(N4CCOCC4)cc3)n2)cc1 | -19.9% |
| CC(C)(C)NC(=O)Nc1cccc(Nc2ncc(F)c(NC(C)(C)CO)n2)c1 | 6.2% |
| [2H]C([2H])([2H])NC(=O)c1nnc(NC(=O)C2CC2)cc1Nc1cccc(-c2ncn(C)n2)c1OC | -10.7% |
| CC(C)(C)c1nc2c3cc[nH]c(=O)c3c3cc(F)ccc3c2[nH]1 | -11.6% |
| CN1CCN(c2cccc(Nc3nc4c(-c5ccc(S(C)(=O)=O)cc5)cccn4n3)c2)CC1 | -4.5% |
| Cc1oncc1C(=O)Nc1ccc(C(F)(F)F)cc1 | -6.1% |
| C[C@@H]1CCN(C(=O)CC#N)C[C@@H]1N(C)c1ncnc2[nH]ccc12 | 3.19% |
| CCCS(=O)(=O)NC1CC(N(C)c2ncnc3[nH]ccc23)C1 (configuration not stated) | 5.82% |
| CCn1c(C(=O)N(C2CC2)C2CC2)cc2c3c(ncn3C)c(Nc3cc(C)n(C)n3)nc21 | -17.3% |
| CN(C)c1ccc(Nc2nc(N)n(C(=O)c3c(F)cccc3F)n2)cc1 | -10.4% |
| COc1cc2ncnc(Nc3ccc(O)cc3)c2cc1OC | -2.03% |
| CNS(=O)(=O)CC1CCC(N(C)c2ncnc3[nH]ccc23)CC1 (configuration not stated) | 15% |
| CC(C)(C)NS(=O)(=O)c1ccc(-c2ccc3[nH]nc(N)c3c2)cc1 | 15.9% |
| CC[C@@H]1CN(C(=O)NCC(F)(F)F)C[C@@H]1c1cnc2cnc3[nH]ccc3n12 | -28.6% |
| O=C(Nc1ccnc(NC(=O)C2CC2)c1)c1c(Cl)cccc1Cl | 8.25% |
| C=CC(=O)Nc1ccc(F)c(-c2ncnc3[nH]cc(C(=O)OCC)c23)c1 | 3.28% |
| CC(C)(O)C(=O)N1CCN(c2ccc(C(F)(F)F)c(C3=C(c4c[nH]c5ccccc45)C(=O)NC3=O)c2)CC1 | -7.18% |
| N#CC[C@H](C1CCCC1)n1cc(-c2ncnc3[nH]ccc23)cn1 | 8.46% |
| O=C(Nc1ccc(-c2ccnc(Nc3ccc(N4CCOCC4)cc3)n2)cc1)[C@@H]1CCCN1 | 12.2% |
| Cc1cc(Nc2cc(CN3CCOCC3)c3nc(C)c(Cc4ccc(Cl)cc4F)n3n2)n[nH]1 | -19% |
| CC1(C)CN(C(=O)c2ccc(-c3cccc4nc(NC(=O)C5CC5)nn34)cc2)C1 | 7.08% |
| CC[C@@](C)(Nc1ccnc(-c2c[nH]c3ncccc23)n1)C(=O)NCC(F)(F)F | 5.31% |
| CCS(=O)(=O)N1CC(CC#N)(n2cc(-c3ncnc4[nH]ccc34)cn2)C1 | 1.82% |
| N#C/C(=C\c1ccc(O)c(O)c1)C(=O)NCc1ccccc1 | 1.73% |
| Cn1cc(Nc2nccc(N3C[C@H]4CC[C@@H](C3)N4C(=O)[C@@H]3CC3(F)F)n2)cn1 | -24.6% |
| CCS(=O)(=O)N1CCN(c2ccc(Nc3ncc(C(N)=O)c(NC4CC4)n3)cc2)CC1 | 1.99% |
| NC(=O)c1cnc2[nH]ccc2c1NC1C2CC3C[C@H]1CC(O)(C3)C2 (some centres not stated) | 1.18% |
